# Laboratory results published in PubChem BioAssay.
# “And” between values parts separate entries of the source, which are not always exact repeats. Equal entries are not always repeated. Results filed as inconclusive are left out. More than one record can exist for a structure, and the calls need not agree. The source made the active and inactive calls. Rule as the data show it, unless noted: active = inhibition above about 80%; inactive = the rest.
# Experiments:
# [1] = growth inhibition of DIPG cells – cell-based, MIPE4.0 library, CellTiter-Glo luminescence, qHTS (AID 1347066; cut-off not given, nearly all actives have AC50 up to about 30 µM;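 also: cells exposed to compound for 48 hours before readout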); conditions: SU-DIPG-VI viability, CellTiter-Glo ATP luminescence
# [2] = chitosan synthesis blockers in C. neoformans – flow cytometry, Cibacron Brilliant Red staining (AID 1347148; call rule not given here;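 also: compound exposure lasted three days at 37 degrees C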); conditions: Cryptococcus neoformans chitosan, stronger effect = lower value; at 10 µM unless noted
# [3] = blockers of cellular phospholipid synthesis – cell-based, LOPAC library, screen 4, primary screen (AID 1347384; call rule not given here); conditions: animal cells, phospholipid biosynthesis inhibition screen; at 10 µM
# [4] = MELAS cybrid and Rieske KO viability enhancers – cell-based, MELAS cybrids, Rieske KO mouse fibroblasts, CellTiter-Glo, primary screen (AID 1508586;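 active = mean z-score across replicates of 1.96 or higher in either the MELAS or the Rieske mutant cell line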;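 also: z relative to plate mean and SD of compound and empty wells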); conditions: low glucose
# [5] = biological target: NAD(+) hydrolase SARM1 (Homo sapiens) (UniProt Q6SZW1); assay: blocking NAD cleavage by SARM1 SAM-TIR – cell lysate, NAD-Glo luminescence (AID 1508614;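 active = compound whose remaining NAD level is above about 45 nM, limit read from the data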;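 also: higher remaining NAD means stronger inhibition of SARM1 NADase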); conditions: SAM-TIR HEK293T lysate NADase, at 1 µM, stronger effect = higher value
# [6] = biological target: Mitogen-activated protein kinase 7 (Homo sapiens) (UniProt Q13164); assay: Gal4-ERK5 driven luciferase induction – cell-based, HTS, primary screen (AID 1508626;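 active = luciferase signal above three times the same-plate solvent-only control wells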;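 also: luciferase driven by Gal4-ERK5 fusion binding five Gal4 sites before minimal TATA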); conditions: HeLa Gal4-ERK5 transactivation, 18 h, at 5 µM, stronger effect = higher value
# [7] = galactose survival enhancers in mitochondrial complex I cybrids – cell-based, galactose medium, ATP luminescence, primary screen (AID 1645843;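 active = z-score of at least 1.8 in each of two replicates, scored against plate mean and spread of sample wells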;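 also: positive z means more ATP and so rescue of galactose-driven cybrid death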); conditions: complex I mutant cybrid cells, 72 h, stronger effect = higher value
# [8] = viability loss with induced miR-34 in A549 – imaging, A549 dox-inducible miR-34, nuclei and caspase counts, primary screen (AID 1347080;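 active = compounds whose cell count with miR-34 switched on is under 0.7 times the count with it off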); conditions: A549 miR-34 inducible, Hoechst nuclei count, 48 h
# [9] = growth inhibition of DIPG cells – cell-based, MIPE5.0 library, qHTS (AID 1347068; cut-off not given, nearly all actives have IC50 up to about 30 µM); conditions: SU-DIPG-XXV viability
# [10] = growth inhibition, single agent or in combination, cell-based, chromothripsis tumors, cisplatin or BGB combos (AID 1671449); conditions: LFS_MB_P medulloblastoma cells;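 also: cells exposed for 96 hours; 0% = vehicle DMSO and 100% = killing by high DMSO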
# [11] = growth inhibition, single agent and combos, cell-based, chromothripsis tumors, cisplatin or BGB combos (AID 1671450); conditions: HDN33 neuroblastoma cells, stronger effect = higher value;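 also: cells exposed to compound for four days; 0% = vehicle DMSO and 100% = cell killing by high DMSO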
# [12] = growth inhibition, single agents and combos, ICB984, cell-based, cisplatin or BGB combos, synergistic combos for chromothripsis tumors (AID 1671451; call rule not given here;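 also: cells exposed for 96 hours before readout; 0% = vehicle DMSO and 100% = killing by high DMSO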); conditions: ICB984 medulloblastoma cells, drug combinations, stronger effect = higher value
# [13] = growth inhibition, single agents and combos, LFS_MB_1R, cell-based, cisplatin or BGB combos, synergistic combos for chromothripsis tumors (AID 1671452); conditions: LFS_MB_1R medulloblastoma cells, stronger effect = higher value;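 also: cells exposed for 96 hours before readout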
# [14] = growth inhibition, single agents and combos, HTB85, cell-based, BGB or cisplatin IC20 combos, synergistic combos for chromothripsis tumors (AID 1671453); conditions: HTB85 osteosarcoma cells, drug combinations, stronger effect = higher value;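 also: cells exposed for 96 hours before readout; 0% = vehicle DMSO and 100% = high DMSO killing control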
# [15] = growth inhibition, single agents and combos, CRL2098, cell-based, BGB or cisplatin IC20 combos, synergistic combos for chromothripsis tumors (AID 1671454); conditions: CRL2098 osteosarcoma cells, drug combinations, stronger effect = higher value;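 also: cells exposed for 96 h before readout; 0% = vehicle DMSO and 100% = killing by high DMSO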
# [16] = growth inhibition, single agents and combos, HD-MB03, cell-based, BGB or cisplatin IC20 combos, synergistic combos for chromothripsis tumors (AID 1671455; in the data active = inhibition above about 83%;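 also: 0% = vehicle DMSO and 100% = high DMSO as cytotoxic control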); conditions: HD-MB03 medulloblastoma cells, stronger effect = higher value
# [17] = MELAS cybrid survival, CellTiter-Glo 48 h, stronger effect = higher value
# [18] = Rieske KO mouse fibroblast survival, CellTiter-Glo 72 h
# [19] = stronger effect = lower value, cell number ratio, induced over uninduced
# [20] = measured here: relative caspase fold change +Dox/-Dox
# [21] = measured here: total cells with miR-34 induction, stronger effect = lower value
# [22] = measured here: total cells without miR-34 induction
# [23] = measured here: combination with BGB IC40, at 0.05 µM
# Sequence of NAD(+) hydrolase SARM1 (Homo sapiens) (Q6SZW1 whole entry, looked up, the tested form may be a part): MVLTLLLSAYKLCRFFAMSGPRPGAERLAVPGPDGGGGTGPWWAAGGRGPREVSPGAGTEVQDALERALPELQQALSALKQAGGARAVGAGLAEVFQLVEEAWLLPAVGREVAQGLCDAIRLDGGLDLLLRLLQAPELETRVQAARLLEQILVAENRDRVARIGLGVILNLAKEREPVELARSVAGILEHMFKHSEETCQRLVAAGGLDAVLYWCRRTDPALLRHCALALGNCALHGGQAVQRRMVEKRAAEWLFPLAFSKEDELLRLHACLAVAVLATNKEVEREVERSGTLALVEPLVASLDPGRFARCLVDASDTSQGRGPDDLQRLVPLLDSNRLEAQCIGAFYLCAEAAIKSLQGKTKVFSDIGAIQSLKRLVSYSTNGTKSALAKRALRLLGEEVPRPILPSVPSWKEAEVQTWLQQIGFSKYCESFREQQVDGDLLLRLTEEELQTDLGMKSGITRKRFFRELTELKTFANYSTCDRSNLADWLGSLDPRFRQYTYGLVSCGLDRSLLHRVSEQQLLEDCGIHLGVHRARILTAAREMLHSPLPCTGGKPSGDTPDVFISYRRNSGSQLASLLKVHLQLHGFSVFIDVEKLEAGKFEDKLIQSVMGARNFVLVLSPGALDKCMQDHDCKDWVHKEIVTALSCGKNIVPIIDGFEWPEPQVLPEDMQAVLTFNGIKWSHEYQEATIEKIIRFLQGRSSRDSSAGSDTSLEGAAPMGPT
# Sequence of Mitogen-activated protein kinase 7 (Homo sapiens) (Q13164 whole entry, looked up, the tested form may be a part): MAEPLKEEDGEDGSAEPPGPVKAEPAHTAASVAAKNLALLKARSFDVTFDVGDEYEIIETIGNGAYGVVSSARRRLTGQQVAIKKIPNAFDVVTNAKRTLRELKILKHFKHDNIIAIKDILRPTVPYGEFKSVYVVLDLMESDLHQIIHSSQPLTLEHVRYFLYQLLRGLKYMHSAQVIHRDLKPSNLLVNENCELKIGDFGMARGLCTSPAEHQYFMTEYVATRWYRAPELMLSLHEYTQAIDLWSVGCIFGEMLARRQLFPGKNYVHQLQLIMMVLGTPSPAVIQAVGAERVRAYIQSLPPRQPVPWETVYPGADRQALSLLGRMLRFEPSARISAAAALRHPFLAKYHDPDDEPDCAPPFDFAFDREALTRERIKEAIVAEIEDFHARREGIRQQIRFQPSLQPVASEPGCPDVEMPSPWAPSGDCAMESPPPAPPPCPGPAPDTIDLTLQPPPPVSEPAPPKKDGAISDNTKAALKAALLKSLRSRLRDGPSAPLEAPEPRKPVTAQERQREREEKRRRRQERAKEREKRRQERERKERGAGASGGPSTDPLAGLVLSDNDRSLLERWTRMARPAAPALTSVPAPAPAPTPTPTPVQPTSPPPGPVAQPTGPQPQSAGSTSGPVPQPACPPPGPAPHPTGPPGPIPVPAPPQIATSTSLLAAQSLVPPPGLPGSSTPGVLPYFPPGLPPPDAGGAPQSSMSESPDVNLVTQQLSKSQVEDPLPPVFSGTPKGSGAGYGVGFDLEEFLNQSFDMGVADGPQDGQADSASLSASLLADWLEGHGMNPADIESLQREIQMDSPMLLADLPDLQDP
compound,measurement,setting,value
Fc1ccc(C(c2ccc(F)cc2)N2CCN(C/C=C/c3ccccc3)CC2)cc1,outcome,[1],inactive
same,fold fluorescence,[2],3.48 [at 123.6 µM] (inactive)
same,outcome,[3],inactive
same,z-score,[4]; [17],-1.68 (inactive) and -0.773 (inactive)
same,z-score,[4]; [18],-0.315 and -0.0521
same,remaining NAD,[5],10 nM (inactive)
same,luciferase signal,[6],116 AU (inactive)
same,z-score,[7],-1.04 (inactive) and -1.24 (inactive) and -2.23 (inactive)
CN1[C@@H]2CC[C@H]1CC(OC(=O)c1c[nH]c3ccccc13)C2 (some centres not stated),outcome,[1],inactive
same,fold change,[8]; [19],0.918 (inactive) and 0.888 (inactive)
same,fold change,[8]; [20],1.65 and 1.61
same,cell count,[8]; [21],8920 and 10100
same,cell count,[8]; [22],9710 and 11400
same,z-score,[4]; [17],0.412 (inactive)
same,z-score,[4]; [18],0.0805
same,remaining NAD,[5],10 nM (inactive)
same,z-score,[7],-0.025 (inactive) and 0.755 (inactive)
CC(=O)Oc1ccccc1C(=O)Nc1ncc([N+](=O)[O-])s1,AC50,[1],9.59 µM (active)
same,outcome,[9],inactive
same,fold change,[8]; [19],1.08 (inactive) and 0.866 (inactive)
same,fold change,[8]; [20],1.12 and 1.29
same,cell count,[8]; [21],2500 and 6120
same,cell count,[8]; [22],2310 and 7070
same,z-score,[4]; [17],-0.496 (inactive) and -0.13 (inactive)
same,z-score,[4]; [18],-2.39 and 0.602
same,remaining NAD,[5],10 nM (inactive)
same,z-score,[7],-1.79 (inactive)
COc1cc(NS(=O)(=O)c2ccc(N)cc2)nc(OC)n1,outcome,[1],inactive
same,fold change,[8]; [19],0.911 (inactive) and 0.916 (inactive) and 0.961 (inactive)
same,z-score,[4]; [17],-0.175 (inactive) and 0.0464 (inactive) and -0.547 (inactive)
same,z-score,[4]; [18],0.68 and -0.334 and -1.37
same,remaining NAD,[5],10 nM (inactive)
same,luciferase signal,[6],48 AU (inactive)
same,z-score,[7],-0.135 (inactive)
O=c1c(-c2ccc(O)cc2)coc2cc(O)cc(O)c12,outcome,[1],inactive
same,fold fluorescence,[2],4.75 [at 185 µM] (inactive)
same,outcome,[3],inactive
same,z-score,[4]; [17],-0.427 (inactive)
same,z-score,[4]; [18],0.508
same,luciferase signal,[6],276 AU (active)
same,z-score,[7],1.99 (active) and 1.98 (inactive)
same,inhibition,"[10]; at 0.5 µM, stronger effect = higher value",-9.97% (inactive) and -4.89% (inactive)
same,inhibition,"[10]; measured here: combination with BGB IC20, at 0.005 µM",-17.8% and -1.45%
same,inhibition,"[10]; measured here: combination with BGB IC40, at 0.005 µM",-18% and -3.22%
same,inhibition,[10]; [23],-25.1% and -11.9%
same,inhibition,"[10]; measured here: combination with cisplatin, at 0.5 µM, stronger effect = higher value",-5.93% and -18.3%
same,inhibition,"[10]; measured here: combination with cisplatin, at 5 µM, stronger effect = higher value",8.08% and 3.66%
same,inhibition,"[11]; BGB combo, at 5 µM",-47.6% and 34.9%
same,inhibition,[11]; at 0.5 µM,-42.8% (inactive) and -12.6% (inactive)
same,inhibition,"[11]; cisplatin combo, at 5 µM",-40% and 3.53%
same,inhibition,"[11]; measured here: with BGB IC20 combination, at 0.5 µM",-43.9% and -15.8%
same,inhibition,"[11]; measured here: with cisplatin IC20 combination, at 0.5 µM",-42.3% and -4.37%
same,inhibition,"[11]; single agent, at 5 µM",-15.6% and 2.01%
same,inhibition,"[12]; BGB IC20 combo, at 0.005 µM",8.8% and -0.198%
same,inhibition,"[12]; BGB IC40 combo, at 0.005 µM",-22.1% and -29.4%
same,inhibition,"[12]; BGB IC40 combo, at 0.05 µM",-7.4% and -6.46%
same,inhibition,[12]; at 0.5 µM,-34.3% (inactive) and -16.8% (inactive)
same,inhibition,"[12]; cisplatin combo, at 0.05 µM",-11.3% and -9.44%
same,inhibition,"[12]; cisplatin combo, at 0.5 µM",-39.9% and -21.8%
same,inhibition,"[12]; cisplatin combo, at 5 µM",-72.1% and -7.73%
same,inhibition,"[12]; measured here: 5 uM single agent, at 5 µM",-9.66% and -12.4%
same,inhibition,[13]; at 0.5 µM,-22.6% (inactive) and -10.7% (inactive)
same,inhibition,[13]; [23],-45.5% and -14.8%
same,inhibition,"[13]; measured here: combination with cisplatin, at 0.5 µM",-45.5% and -6.51%
same,inhibition,"[13]; measured here: combination with cisplatin, at 5 µM",-62.6% and -7.84%
same,inhibition,[14]; at 0.5 µM,-23.1% (inactive) and -8.31% (inactive)
same,inhibition,"[14]; measured here: with BGB IC20, at 0.5 µM",-24.9% and -17.6%
same,inhibition,"[14]; measured here: with BGB IC20, at 5 µM",-18.6% and -5.83%
same,inhibition,"[14]; measured here: with cisplatin IC20, at 0.5 µM",-32.2% and -12.6%
same,inhibition,"[14]; measured here: with cisplatin IC20, at 5 µM",-33.6% and -5.76%
same,inhibition,"[14]; single agent, at 5 µM",-0.415% and -6.72%
same,inhibition,[15]; at 0.5 µM,-89.3% (inactive) and -22.4% (inactive)
same,inhibition,"[15]; measured here: combination with BGB at IC20, at 0.5 µM",-68.7% and -13.6%
same,inhibition,"[15]; measured here: combination with cisplatin at IC20, at 0.5 µM",-148% and -31.4%
same,inhibition,[16]; at 0.5 µM,-19.5% (inactive) and -5.86% (inactive)
same,inhibition,"[16]; measured here: combo with BGB at IC20, at 0.5 µM",-19.9% and -0.815%
same,inhibition,"[16]; measured here: combo with cisplatin at IC20, at 0.5 µM",-26.5% and -4.16%
